Phagocyt inh: inhibitors of macrophage phagocytosis; AID 1029; actives 0.07% (n = 110,000); J774A.1 macrophage IgG-bead phagocytosis, imaging; inhibition, % at 5 µM;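 active means inhibition above the mean of the plate negative controls plus 5 SD, cut at about 13% in these data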;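 further: phagocytic index as fraction of beads internalized from green versus red external bead signal; plate controls were DMSO negative control for no effect and cytochalasin-D positive control for full effect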
MRP-1 activ: activates MRP-1; H69AR cells + doxorubicin, viability rescue, CellTiter-Glo; viability increase, % at 10 µM; actives 0.61% (n = 140,000);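 active means viability gain under doxorubicin at or above a set limit, the compound median plus 3 SD, cut at about 4.7% in these data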;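 further: MRP-1 overexpressing cells given doxorubicin 25 µM after compound pretreatment; 18-22 h compound pretreatment then 72 h with doxorubicin before readout; 0% = doxorubicin-only wells and 100% = vehicle-treated cells without doxorubicin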
MRP reversal: reverses drug resistance mediated by MRP; differential viability (reversal), % at 10 µM; actives 0.04% (n = 85,000); AID 602; H69AR cells + 2 uM doxorubicin, CellTiter-Glo, 72 h;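 active means viability drop by adding the cancer drug above about 55%, with treated viability meeting a 40% cutoff, limit read from the data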;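 further: viability without doxorubicin minus viability with 2 µM doxorubicin for each compound; larger differential means the compound sensitizes cells more to doxorubicin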
* = called active by the depositor; . = not tested or not shown; + = active, no number; [ ] = remark or other dose. Sampled rows, rich in hits. Any-hit rate of the full collection: about 0.69%.

SMILES	Phagocyt inh	MRP-1 activ	MRP reversal
COc1ccc(-n2cnnc2SC(C)C(=O)Nc2cccc([N+](=O)[O-])c2)cc1 (configuration not stated)	-7	-1	.
CCOc1ccc(S(=O)(=O)N(CC(=O)N/N=C/c2cccs2)c2ccc(C)cc2)cc1	-1	-3	.
COc1cc(NC(=S)NN2CCN(C)CC2)cc(OC)c1	-1	0	.
CCC(=O)c1ccc(N2CCOCC2)c(F)c1	.	7.7*	-5
Cc1ccc(C)c(NC(=O)C2CCCN2S(=O)(=O)c2ccc3c(c2)n(C)c(=O)c(=O)n3C)c1 (configuration not stated)	.	-2	.
Cc1ccc(NC(=O)Cc2csc(-c3ccccc3)n2)cc1F	5	5.1*	.
CC(=O)N1CCN(c2ccc(NC(=O)c3ccc(C)cc3)cc2)CC1	5	-2	-26
CN(C)S(=O)(=O)c1cccc(NC(=O)COC(=O)CCSc2ccc(Cl)cc2)c1	-6	-1	.
Cc1ccc(NC(=O)CSc2nnc(C)n2-c2ccccc2)cc1	.	6.8*	1
Cc1cccc2cc(CN(Cc3ccco3)S(=O)(=O)c3ccc4c(c3)OCCO4)c(=O)[nH]c12	-2	11*	5
N#C/C(=N\Nc1ccccc1F)C(=N)N1CCCCC1	.	8.2*	11
O=C(NCc1ccccc1)C(c1ccc(O)cc1)N(C(=O)Cn1nnc(-c2cccs2)n1)c1ccc2c(c1)OCCO2 (configuration not stated)	.	5.8*	-8
S=C(NCCc1ccccn1)Nc1cccc(Cl)c1	-5	-5	.
Nc1ccccc1SCc1cn2ccccc2n1	-2	-1	.
COc1ccc(-n2c(C(C)(C)C)csc2=Nc2c(C)n(C)n(-c3ccccc3)c2=O)cc1	-2	-2	.
CCn1c2ccccc2c2cc(NC(=O)C(C)Oc3ccc(OC)cc3)ccc21 (configuration not stated)	.	1	.
O=C(Nc1nccs1)C1CCCN1S(=O)(=O)c1ccc(F)cc1 (configuration not stated)	+	0	6
N#Cc1ccc(N2C(=O)[C@@H]3C(C(=O)c4ccc5ccccc5n4)=NN[C@@H]3C2=O)cc1	3	9.3*	.
N#Cc1cc2c(nc1SCc1ccccc1)CCCCC2	-2	3	4
N#CC1=C2C=Cc3ccccc3N2CCCC1=O	0	7.3*	1
C=CCOc1ccc(CNc2nn[nH]n2)cc1OC	0	-2	.
CC(=O)c1ccc(NC(=O)CN2C(=O)/C(=C/C(C)=C/c3ccccc3)SC2=S)cc1	-10	8.5*	.
COc1ccc(NS(=O)(=O)c2ccc3c(c2)n(C)c(=O)n3C)cc1	0	0	.
CCC(Sc1nccn1C)C(=O)Nc1cccc2ccccc12 (configuration not stated)	.	0	-7
COC(=O)c1ccc(CNC(=O)COC(=O)CC23CC4CC(CC(Br)(C4)C2)C3)cc1	-5	-2	.
SMILES	Phagocyt inh	MRP-1 activ	MRP reversal
C/C(N)=C(/C#N)C(=O)CSc1nc2ccccc2c(=O)n1-c1ccc(C)c(Cl)c1	4	-5	.
O=C1NC(=O)C2(COC(c3ccncc3)OC2)S1 (configuration not stated)	5	1	.
C=C(C)Cn1c(SCC#N)nc2ccccc2c1=O	0	0	24
CCCOc1ccc(C(=O)Nc2ccc(N3CCN(C(C)=O)CC3)cc2)cc1	.	6.0*	.
COc1ccc(C(=O)Nc2ccc(C)cc2C(=O)c2ccccc2)c(OC)c1	-7	0	.
Oc1ccccc1C=NCC(O)c1ccccc1 (configuration not stated)	-3	-2	.
COc1ccc(-c2cc(-c3nnc(-c4ccncc4)o3)c3ccccc3n2)cc1	-8	-2	.
O=C(Cc1csc(-c2ccccc2)n1)Nc1ccc(C(F)(F)F)cc1	0	-1	.
COc1ccc(Nc2nnc(Cc3ccc(Cl)cc3)c(=O)[nH]2)c(OC)c1	-2	7.0*	2
CCOC(=O)Cc1c(C)nc2c(-c3ccccc3)c(-c3ccccc3)[nH]n2c1=O	.	-4	-37
COc1ccc(N2C(=O)CC(N3CCC(O)(c4cccc(C(F)(F)F)c4)CC3)C2=O)cc1 (configuration not stated)	4	6.5*	.
CCc1ccc(C(=O)N/N=C/c2cccc3ccccc23)nc1	-4	-1	.
O=C(Oc1ccccc1C(=O)Nc1ccccc1)c1ccccc1Br	0	-2	.
CCn1cc(/C=N/NC(=O)c2ccc3c(c2)OCO3)cn1	-4	-1	.
CCCn1c(C)cc(/C=C(\C#N)C(=O)OCC(=O)Nc2ccc(OC)c(Cl)c2)c1C	-4	9.4*	.
CC(=O)c1ccc(NC(=O)C(C)n2nc(-c3ccccc3)c3cc(Cl)ccc32)cc1 (configuration not stated)	.	-3	.
Cc1noc(/C=C/N(C)C)c1S(=O)(=O)N1CCCC(C(=O)NCc2cccs2)C1 (configuration not stated)	0	10*	3
COc1ccc(OC)c(-c2cc(C(=O)Nc3c(C)nn(Cc4ccccc4C)c3C)no2)c1	-1	9.3*	2
CC(C)Oc1ccc(-c2nn(-c3ccccc3)cc2/C=c2\sc3ncnn3c2=O)cc1	0	5.8*	-7
O=C(N/N=C/c1ccc(O)cc1)/C(=C/c1ccccc1)CCO	0	0	.
Cc1nc2c(sc3nc4c(cc32)COC(C)(C)C4)c(=O)n1Cc1ccccc1	-1	3	6
Cc1[nH]n(-c2nc(-c3cccc([N+](=O)[O-])c3)cs2)c(=O)c1C	-6	2	.
O=C(CC(NC(=O)C(F)(F)F)c1ccccc1)Nc1nnc(CCc2ccccc2)s1 (configuration not stated)	-5	9.3*	.
COc1ccccc1-n1c(SCC(=O)Nc2cccc3ccccc23)nc(O)cc1=O	190*	0	-11
COc1ccccc1NC(=S)NC1CCC(CC2CCC(NC(=S)Nc3ccccc3OC)CC2)CC1 (configuration not stated)	4	-4	.
SMILES	Phagocyt inh	MRP-1 activ	MRP reversal
O=C(NCc1ccccn1)c1cc(-c2ccccc2)nc2ccccc12	-4	-2	.
O=C(Nc1cc(Oc2ccccc2)cc([N+](=O)[O-])c1)C12CC3CC(C1)CC(n1cnc(Cl)n1)(C3)C2	.	-2	.
Cc1ccccc1Cn1nc(C)c(NC(=O)c2cc(-c3cccs3)on2)c1C	-2	1	.
COc1ccccc1/C=N/NC(=O)CC(=O)NCc1cccnc1	-12	-1	.
FC(F)(F)c1ccc(Cl)c(N/N=C/c2ccc(N3CCOCC3)s2)c1	.	-3	.
COc1cc(C)nc(N(C)S(=O)(=O)c2ccccc2Cl)n1	1	-3	-19
Cc1ccc(OCC(O)CN2CC3(C)CC2CC(C)(C)C3)cc1 (configuration not stated)	1	-1	.
O=c1/c(=C/c2cn(-c3ccccc3)nc2-c2ccc(F)cc2)sc2nc3ccccc3n12	-1	-2	.
O=C1C2CC=CCC2C(=O)N1c1cccc(OS(=O)(=O)c2ccc3ccccc3c2)c1 (configuration not stated)	3	0	.
Cc1ccc(C(=O)NC(C)c2ccc(F)cc2)cc1 (configuration not stated)	-5	6.3*	.
